In the library only some 4% were active in any assay of this set; here they are far more common.
esBAF inh: SWI/SNF esBAF complex inhibition. mouse ES cells, Bmi1-luciferase knock-in reporter, 24 h; 100% = twice the neutral-well signal. reporter increase, % at 12.5 µM. 350,000 tested, 2% active; in the data active = activation above about 40%; inconclusive = no clear call, values can overlap the other calls;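 also: 0% = median of the plate's neutral control wells and 100% = double that signal; a rise in the Bmi1 reporter signal indicates esBAF inhibition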
MITF TRPM1 HTS: increases MITF-driven TRPM1 promoter luciferase signal. 300,000 tested, 0.75% active. SK-MEL-5 TRPM1-promoter luciferase, 24 h; % of positive control, neutral wells = 0. activation, % at 12.5 µM. AID 588334;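 active = mean activation of at least 80% with every replicate also reaching 80%; inconclusive = mean reaches 80% but some replicate falls short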;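 also: 0% = neutral control wells and 100% = parthenolide positive control wells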
Wnt act: activates Wnt/beta-catenin signaling in a reporter cell assay; activation, % at 9.35 µM; activator, plate reader; 300,000 tested, 1.2% active; in the data active = activation above about 30%, passing the limit was not always enough; inconclusive = no clear call, values can overlap the other calls;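 also: 0% = neutral control wells and 100% = positive control wells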
MITF TRPM1 inh: reduces MITF-dependent TRPM1 promoter luciferase signal | SK-MEL-5 TRPM1 promoter luciferase, 24 h | inhibition, % at 12.5 µM | 330,000 tested, 0.83% active | AID 488899;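 active = mean inhibition across replicates of 60% or more, whatever share of single replicates reaches that level; inconclusive = some that reach 60%, reason not given; inactive = mean inhibition across replicates below 60%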
EWS-Fli inh: inhibitors of EWS/Fli oncoprotein transcriptional activity. A673 NR0B1-luciferase reporter, viability-normalised. inhibition, % at 12.6 µM. 350,000 tested, 0.67% active. AID 651661;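 active = mean inhibition of at least 50% after viability correction, with every replicate also passing that limit; inconclusive = mean reaches 50% but only one of two replicates passes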;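 also: firefly luciferase signal divided by Alamar Blue viability fluorescence both relative to DMSO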
PAX8 reporter: PAX8 transcriptional activity inhibition; RMG-I TPO-luciferase reporter, SteadyGlo, 24 h; inhibition, % at 12.6 µM; 360,000 tested, 1.2% active;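 active = mean replicate inhibition at least 60% with every replicate also reaching 60%; inconclusive = only one of the two criteria is met; inactive = mean below 60% and not all replicates reaching 60%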;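 also: luciferase light reporting Pax8 driven TPO promoter activity; plate controls were median of neutral control wells for no effect and mitoxantrone controls for full effect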
The depositor's hits bear a star; i = inactive; ? = inconclusive; · = not tested or not shown.

SMILES	esBAF inh	MITF TRPM1 HTS	Wnt act	MITF TRPM1 inh	EWS-Fli inh	PAX8 reporter
Cc1cc(C)nc(S/C=C/C(=O)c2ccccc2F)n1	·	-87	7	87*	17	8
O=C1CC(c2ccco2)CC2=C1C=Nc1ccccc1N2 (stereo not drawn)	0	-4	45*	9	·	·
C[C@@H]1CN([C@H](C)CO)C(=O)c2cc(NC(=O)c3ccccc3)ccc2O[C@@H](C)CCCCO[C@@H]1CN(C)Cc1ccc(Cl)c(Cl)c1	1	·	·	·	2	51
COC(=O)c1cccc(CN2C(=O)C(C)Sc3ccc(C(C)=O)cc32)c1 (stereo not drawn)	46*	·	0	·	-19	-104
C[C@H](CO)N1C[C@H](C)[C@H](CN(C)S(=O)(=O)c2cn(C)cn2)Oc2ccc(NC(=O)Nc3ccc(C(F)(F)F)cc3)cc2CC1=O	5	-22	-5	24	61*	43
Cc1ccc(Cl)cc1N1CCN(C(=O)Cc2csc(Nc3nc(=S)[nH]c4ccccc34)n2)CC1	·	-33	-4	32	33	29
C[C@@H]1CN([C@H](C)CO)C(=O)c2cc(NS(=O)(=O)c3ccc(F)cc3)ccc2O[C@@H](C)CCCCO[C@@H]1CN(C)S(=O)(=O)c1ccccc1	4	·	·	·	5	50
CCOc1ncccc1C(=O)OCC(=O)c1cc(C)n(Cc2ccco2)c1C	58*	41	46*	-40	·	-142
CCC(=O)N1[C@@H](CO)[C@@H](c2ccc(-c3ccccc3C)cc2)C12CN(C(C)=O)C2	·	·	·	·	7	·
Cc1cc(C)n(-c2ccc3cccc(NS(C)(=O)=O)c3n2)n1	7	-60	·	62*	·	·
Cc1ccc(/C=C2\Sc3ccccc3C2=O)s1	27	6	72*	-12	·	-54
CN(C)CCCn1c(SCC(=O)Nc2nc(-c3cccc(Br)c3)cs2)nc2ccccc2c1=O	28	-62	4	63*	-25	-19
O=C(CN1C(=O)NC2NC(=O)NC21)NN=C1CCCC1 (stereo not drawn)	·	4	-1	-2	-7	83*
CC(C)NC(=O)N(C)C[C@H]1Oc2cc(C#C[C@@H](C)O)ccc2S(=O)(=O)N([C@@H](C)CO)C[C@@H]1C	2	·	·	·	-7	-40
COc1ccc(CN(C)C[C@H]2OCCCC[C@@H](C)Oc3ccc(NC(=O)Nc4ccc(C(F)(F)F)cc4)cc3C(=O)N([C@H](C)CO)C[C@@H]2C)cc1	-2	·	·	·	-1	2
O=C(CCOc1ccccc1)N1CCN(c2ccc(O)cc2)CC1	4	10	50*	-9	4	-5
C=C1C(=O)[C@]23C[C@H]1CC[C@H]2[C@]1(C)[C@@H](OC(C)=O)CC[C@@](C)(C(=O)OC)[C@H]1C[C@@H]3OC(C)=O	-85	·	-4	·	61*	117*
Cc1noc(C)c1S(=O)(=O)N(C)C[C@@H]1Oc2c(NC(=O)C3CC3)cccc2C(=O)N([C@@H](C)CO)C[C@@H]1C	0	·	·	·	-10	-12
O=C(/C=C/c1cccs1)Nc1nccs1	·	68	9	-69	-35	-134
COc1ccc(C(=O)Nc2ccc(C(=O)c3ccccc3)cc2)cc1	·	·	-1	·	4	5
O=C(Cc1ccncc1)NCC[C@@H]1CC[C@@H](NC(=O)C2CCCCC2)[C@H](CO)O1	-3	·	·	·	4	-1
O=C(NC1CCCC1)[C@H]1[C@H](CO)[C@H]2Cn3c(cccc3=O)[C@@H]1N2CC1CCCC1	6	·	·	·	8	·
O=C(COc1ccccc1C(=O)NCc1ccccn1)Nc1ccc(Br)cc1	·	19	-1	-22	65*	-6
c1ccc(-c2cccc(-c3ccccc3)n2)cc1	44*	51	7	-49	-60	-18
O=C(CCl)N(O)c1ccc(C=Cc2ccccc2)cc1	·	26	40*	-20	-28	-101
SMILES	esBAF inh	MITF TRPM1 HTS	Wnt act	MITF TRPM1 inh	EWS-Fli inh	PAX8 reporter
c1ccc(-c2csc(Nc3ncccn3)n2)cc1	·	40	·	-38	·	-40
CO[C@H]1CN(C)C(=O)c2ccc(NC(=O)C3CCOCC3)cc2OC[C@@H](C)N(Cc2cccnc2)C[C@H]1C	-2	·	·	·	3	3
CC(=O)c1ccc(Nc2ccc(-c3ccccc3F)nn2)cc1	?	73	31*	-75	-63	-118
O=C(C1CCN(S(=O)(=O)c2cccnc2)CC1)N1CCN(c2ccc(Cl)cc2)CC1	·	-6	-2	12	6	67*
O=C(C[C@H]1CC[C@@H]2[C@H](COC[C@H](O)CN2Cc2ccc(Oc3ccccc3)cc2)O1)N1CCc2ccccc2C1	-14	·	·	·	43	28
COCCNC(=O)[C@H]1[C@H](CO)[C@H]2Cn3c(cccc3=O)[C@H]2N1Cc1ccccc1OC	·	·	·	·	·	-16
Nc1nnc(COc2ccc(Br)cc2Br)s1	69*	70	11	-70	·	·
CCCCN1CC(COCc2ccccc2)Oc2cccc(OCCN3C(=O)[C@@H]4[C@H](C3=O)C3C=C[C@H]4C3)c2S1(=O)=O (stereo partly drawn)	10	-8	-3	11	20	85*
O=C(Nc1cccnc1Cl)c1cc(-c2ccc(F)cc2)on1	5	43	-3	-45	-30	-12
O=C(O)Cc1sc(Nc2ccc(Cl)cc2)nc1-c1cccs1	·	-80	1	81*	-25	-4
C=CCNC(=S)NNC(=O)COc1ccc2cc(Br)ccc2c1	41*	75	10	-75	-19	-144
CC(C)NC(=O)N(C)C[C@H]1Oc2ccc(NC(=O)Cc3ccccc3)cc2C(=O)N([C@@H](C)CO)C[C@H]1C	-2	·	·	·	-4	1
CO[C@H]1CN(C)C(=O)c2cc(NC(=O)NC3CCCCC3)ccc2OC[C@@H](C)N(CCc2ccccc2)C[C@H]1C	3	·	·	·	-39	·
CCCC(=O)Nc1ccc(C#Cc2ccccc2)cc1	54*	96*	38*	-93	·	-233
C[C@H](NC(=O)C[C@@H]1C=C[C@@H](NC(=O)Cc2ccccn2)[C@@H](CO)O1)c1ccccc1	-1	·	·	·	·	·
COc1cccc(S(=O)(=O)Nc2ccc3c(c2)[C@H]2C[C@H](CC(=O)NCc4ccccc4F)O[C@H](CO)[C@H]2O3)c1	10	·	·	·	-11	97*
COc1ccc([Si](C)(C)[C@@H]2[C@@H](CCn3cc(CCO)nn3)O[C@]3(C(=O)N(Cc4ccc(N5CCOC5=O)cc4)c4ccccc43)[C@H]2C)cc1	·	·	·	·	35	·
Cn1c(CNc2ccc(Br)cc2)nc2ccccc21	·	?	40*	i	-130	-149
O=C(NCC1CCCO1)c1cc2ccccc2o1 (stereo not drawn)	44*	36	4	-40	-56	-87
O=[N+]([O-])c1cc(S(=O)(=O)C(F)(F)F)ccc1Sc1nc2ccccc2[nH]1	·	-95	·	96*	·	·
Cc1cccc(N(C(=O)Nc2ccccc2)C2=NCC(C)S2)c1 (stereo not drawn)	17	24	4	-26	-31	-15
CC(C)(C)C(=O)/C=C(\N)c1ccncc1	-20	-6	-2	8	·	·
O=C(C[C@@H]1CC[C@@H](NC(=O)c2cccc(F)c2)[C@@H](CO)O1)NCc1ccc(Oc2ccccc2)cc1	-17	·	·	·	13	38
C[C@@H]1CN([C@@H](C)CO)C(=O)c2cc(NC(=O)Nc3ccc(F)cc3)ccc2O[C@@H]1CN(C)Cc1ccc(C(F)(F)F)cc1	-3	·	·	·	11	70*
Cc1cc(C(=O)COC(=O)c2ccc(Br)o2)c(C)n1C	45*	111*	17	-100	-5	-139
COC1=C(Br)C(=O)c2nc(C)ccc2C1=O	-19	·	-1	·	-22	4

Screens: PubChem, Broad Institute
